Shown are actives, neighbours in structure and some others; about 5.7% of the full set was active somewhere.
DAX1 inh-1: DAX1 (NR0B1) inhibition, primary screen; actives 1.1% (n = 370,000); HEK293T StAR-luciferase reporter, SF-1/DAX-1 repression relief; inhibition, % at 6.8 µM;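 active = inhibition above the mean over all tested compounds plus 3 SD, cut at about 3.6% in these data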;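 note: 0% = DAX-1 cells with DMSO and 100% = cells lacking DAX-1 with DMSO; higher inhibition means more luminescence from relief of DAX-1 repression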
ssDAF-12 act: activates DAF-12 receptor from parasite S. stercoralis. AID 652126. actives 1% (n = 370,000). activation, % at 6.8 µM. HEK293 ssDAF-12/GRIP1 lit1-tk-luc reporter, luminescence; % of 3 µM dafachronic acid response;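 active = activation above the mean over all tested compounds plus 3 SD, cut at about 0.9% in these data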;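 note: 0% = DMSO-only wells and 100% = 3 µM delta7-dafachronic acid wells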
DAX1 inh-2: NR0B1 (DAX1) inhibition; P51843; HEK293 Gal4-DAX1 luciferase reporter, luminescence; inhibition, % at 6.75 µM; actives 0.99% (n = 340,000);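 active = inhibition above the mean over all tested compounds plus 3 SD, cut at about 4.2% in these data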;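 note: 0% = DAX1-transfected cells with DMSO and 100% = empty-vector control cells with DMSO; inhibition shows as a rise in luminescence from relieved DAX1 repression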
Target sequence (P51843 207-470 limits assumed): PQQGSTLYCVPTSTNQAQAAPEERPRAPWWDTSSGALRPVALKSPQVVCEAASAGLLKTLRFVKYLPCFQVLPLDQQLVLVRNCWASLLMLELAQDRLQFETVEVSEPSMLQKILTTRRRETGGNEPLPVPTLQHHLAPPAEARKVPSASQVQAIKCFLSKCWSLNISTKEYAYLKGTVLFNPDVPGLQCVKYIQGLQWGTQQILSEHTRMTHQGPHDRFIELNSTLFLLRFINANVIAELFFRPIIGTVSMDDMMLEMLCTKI
hcDAF12 agonist: H. contortus DAF-12 activation, primary screen; HEK293 hcDAF-12 lit1-tk-luc reporter, luminescence; 0% DMSO, 100% Δ7-dafachronic acid; activation, % at 6.8 µM; actives 1.4% (n = 370,000); AID 652067;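 active = activation above the mean of all tested compounds plus 3 SD, cut at about 5.5% in these data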;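 note: 100% = response to 3 µM Δ7-dafachronic acid high control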
AHR activator: activates the human aryl hydrocarbon receptor; P35869; AHR-responsive luciferase reporter cells, luminescence; activation, % at 5 µM; actives 2.5% (n = 320,000); in the data active = activation above about 47%;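 note: 0% = vehicle wells and 100% = reference agonist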
hgDAF-12 ag: activates the H. glycines DAF-12 receptor ligand-binding domain; HEK293 GAL4-hgDAF12 UAS-luciferase reporter, agonist luminescence; normalized to butyrate control; activation, % at 6.8 µM; actives 1.8% (n = 370,000); AID 687014;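 active = activation above a cutoff set at the mean of all screened compounds plus 3 SD, cut at about 10% in these data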;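 note: 0% = DMSO wells and 100% = sodium butyrate wells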
Active calls of the source: *; nt = no result shown.

SMILES | DAX1 inh-1 | ssDAF-12 act | DAX1 inh-2 | hcDAF12 agonist | AHR activator | hgDAF-12 ag
O=C1CC(c2ccc(S(=O)(=O)NCc3ccncc3)cc2)CN1 (centres undefined) | 0 | 0 | 3 | -1 | 78* | 0
CCCc1ccc(-c2cc(C(=O)NN3CCOCC3)c3ccccc3n2)cc1 | 0 | -1 | 0 | 1 | 0 | 3
O=C(C/C=N/OCc1c(Cl)cccc1Cl)c1ccccc1 | 1 | 0.9* | 0 | 4 | 14 | 6
CC(=O)Nc1ccc2nc(NC(=O)COc3cccc(C)c3)sc2c1 | -1 | -1 | -1 | 1 | 33 | 0
Cc1cc(C(=O)N/N=C/c2c3ccccc3cc3ccccc23)n[nH]1 | 0 | -1 | 3 | -2 | 98* | 0
Clc1ccc(N=c2ssnc2Cl)cc1 | 0 | 0 | -1 | 0 | 59* | 2
CCOc1ccccc1OC(=O)CN1C(=O)c2ccccc2C1=O | 0 | -1 | 0 | 1 | 0 | 0
O=C(c1ccc(Br)o1)N1CCN(c2ncccn2)CC1 | -1 | -1 | 1 | 1 | 59* | 0
COc1ccc2nc(SCc3ccccc3C)nc(C)c2c1 | 0 | 0 | -1 | -2 | 6 | 2
NS(=O)(=O)c1ccc(Nc2nc3ccccc3nc2NS(=O)(=O)c2cccc([N+](=O)[O-])c2)cc1 | 0 | -1 | 5.0* | -1 | 0 | 1
COc1cc(OC)cc(C(=O)OCC(=O)N(C)c2ccccc2)c1 | 0 | -1 | 2 | -2 | 0 | 0
O=C(Cc1cccs1)N1CCN=C1SCc1ccc(Br)cc1 | 0 | -2 | -1 | -2 | 17 | -3
O=C(N/N=C/c1ccc2c(c1)OCO2)C(=O)Nc1ccccc1 | 0 | -1 | 2 | 1 | 1 | 0
Cc1cc(C(=O)N/N=C/c2c(C)n(C)c3ccccc23)n[nH]1 | 0 | -1 | 1 | 0 | 77* | 2
CCOc1ccc(CCNC(=O)CS(=O)Cc2nc(-c3ccc(OC)c(OC)c3)oc2C)cc1OCC (centres undefined) | -1 | -1 | 0 | 1 | 7 | 1
CC(C)CC(=O)NC(NCC1CCCO1)C(Cl)(Cl)Cl (centres undefined) | -1 | -1 | 0 | -1 | -1 | 2
CCOc1ccccc1C(=O)Nc1ccccc1-c1ccccc1 | 0 | -1 | 0 | 5.7* | 16 | -1
CCOc1cc(NC(=S)NCc2ccccc2)c(OCC)cc1NC(=O)C(C)C | 1 | -2 | 2 | -1 | 23 | -3
CCCN1CCN(CCCNC(=O)c2ccc3nc(N4CCCCC4)sc3c2)CC1 | 4.4* | -1 | 2 | 3 | 13 | 7
CCn1nc(NC(=O)c2cccnc2)c2cc3cccc(C)c3nc21 | 1 | -1 | 0 | -1 | 68* | 1
COc1cc(O)oc1C=Nc1ccc(C(F)(F)F)cc1 | 0 | -1 | 2 | 2 | 54* | 1
COc1cc(/C=C/C(=O)OCC(=O)NCc2ccco2)ccc1O | -1 | -1 | 1 | -1 | 1 | 0
O=C(N/N=C/c1ccc[nH]1)c1c[nH]c2ccccc12 | 1 | 0 | 1 | 0 | nt | -1
COc1ccc2c(c1)[C@@]1(NCCc3c1[nH]c1ccc(OC)cc31)C(=O)N2 | 1 | -1 | nt | -1 | nt | -2
COC(=O)[C@]12C[C@H](CC(=O)N3CCSCC3)C(=O)N(CCC3=CCCCC3)C1=C[C@H](C(C)(C)C)O[C@@H]2C | -1 | -1 | nt | 0 | nt | 0
SMILES | DAX1 inh-1 | ssDAF-12 act | DAX1 inh-2 | hcDAF12 agonist | AHR activator | hgDAF-12 ag
Cc1ccc(N2C(=O)c3ccccc3C2Nc2ccccc2F)nc1 (centres undefined) | 0 | -1 | 0 | -1 | 7 | 13*
CC(=O)Oc1cc2c(cc1Cl)C(c1cccs1)CC1(CC(C)(C)NC(=S)N1)O2 (centres undefined) | -1 | -1 | -1 | 0 | -1 | 2
CN(CC(=O)Nc1cccc(F)c1)C(=O)c1ccccc1Cc1ccccc1 | 0 | -1 | -2 | 0 | 4 | 0
COc1cccc(OC)c1C(=O)Nc1nnc(-c2ccc(F)cc2)s1 | 0 | 0 | -3 | 2 | 74* | 0
O=C1c2ccccc2C(=O)N1CCCc1c[nH]c2ccc(Cl)cc12 | 0 | -2 | 0 | -3 | -10 | 1
CN(C)CCNC(=O)C1(O)c2cc(Br)ccc2NC(=O)N1c1ccc(Cl)cc1 (centres undefined) | 0 | -1 | 0 | -1 | 3 | -1
On1onc2c3cc(-c4ccccc4)nc3ccc21 | -4 | -1 | -3 | -2 | 9 | -11
